According to publication PMC4336329 (PLoS ONE, 2015):
Among all 310,000 compounds or so, about 14,000 (4.5%) showed an effect of 50% or more. The effect is printed as a negative number. This is one part of a sample in which strong results are shown more often than they occur.

Target: human ether-à-go-go-related gene (hERG) potassium channel (human, UniProt Q12809)
Experiment: primary screen, population patch clamp on CHO cells stably expressing hERG; higher = less effect of the substance
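Also: peak tail current of the secondary pulse compared with the same well before compound.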

Chain of human ether-à-go-go-related gene (hERG) potassium channel (Q12809 whole entry, looked up): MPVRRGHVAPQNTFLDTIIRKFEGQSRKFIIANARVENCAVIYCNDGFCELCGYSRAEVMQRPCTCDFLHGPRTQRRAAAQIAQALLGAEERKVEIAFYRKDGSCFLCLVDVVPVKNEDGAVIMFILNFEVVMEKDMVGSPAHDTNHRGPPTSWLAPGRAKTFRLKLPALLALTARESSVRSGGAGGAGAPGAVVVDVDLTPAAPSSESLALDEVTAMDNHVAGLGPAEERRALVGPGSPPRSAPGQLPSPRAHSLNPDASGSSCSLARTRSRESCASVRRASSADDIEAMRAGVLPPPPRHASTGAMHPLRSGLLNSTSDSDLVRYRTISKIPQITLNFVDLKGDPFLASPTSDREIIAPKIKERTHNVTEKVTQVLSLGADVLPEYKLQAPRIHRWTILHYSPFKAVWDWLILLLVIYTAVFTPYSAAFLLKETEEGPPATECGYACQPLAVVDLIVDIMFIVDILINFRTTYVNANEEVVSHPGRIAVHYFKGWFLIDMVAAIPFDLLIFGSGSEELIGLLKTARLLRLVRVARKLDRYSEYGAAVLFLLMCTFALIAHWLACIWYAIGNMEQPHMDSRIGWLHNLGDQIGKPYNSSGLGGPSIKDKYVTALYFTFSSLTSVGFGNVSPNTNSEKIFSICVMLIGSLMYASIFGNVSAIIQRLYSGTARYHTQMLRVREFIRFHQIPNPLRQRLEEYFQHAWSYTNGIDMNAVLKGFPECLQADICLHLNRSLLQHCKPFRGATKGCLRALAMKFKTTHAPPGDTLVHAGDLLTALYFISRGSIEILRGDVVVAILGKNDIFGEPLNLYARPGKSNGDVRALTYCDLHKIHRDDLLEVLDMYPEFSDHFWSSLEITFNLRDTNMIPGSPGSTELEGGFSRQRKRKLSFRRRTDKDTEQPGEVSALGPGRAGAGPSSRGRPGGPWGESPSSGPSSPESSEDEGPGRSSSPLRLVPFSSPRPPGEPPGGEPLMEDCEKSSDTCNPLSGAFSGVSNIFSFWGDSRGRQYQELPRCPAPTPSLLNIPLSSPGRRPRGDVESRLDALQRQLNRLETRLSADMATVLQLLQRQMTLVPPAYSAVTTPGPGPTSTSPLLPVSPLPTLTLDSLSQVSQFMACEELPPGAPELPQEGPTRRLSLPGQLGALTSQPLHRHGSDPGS

Row | Structure (SMILES) | hERG current change (%, negative = inhibition) at 10uM
1 | COc1ccc(C2=NS(=O)(=O)N(C)C(C(=O)NCc3ccc4c(c3)OCO4)=C2)cc1OC | -34.9%
2 | COC(=O)c1cc(C(=O)c2cccc(Cl)c2Cl)cn1C | -43.4%
3 | CCOC(=O)C1(CCOc2ccccc2)CCN(Cc2cc(OC)cc(OC)c2)CC1 | -79.8%
4 | COc1cc2ccccc2cc1C(=O)Nc1cccnc1 | -9.84%
5 | Cc1ccccc1NC(=O)c1nn(C)c(C(=O)Nc2ccccc2C)c1[N+](=O)[O-] | 0.0696%
6 | COc1ccc(N2CCC(N3CCN(C)C(CCO)C3)CC2)cc1 (stereo not shown) | 10.2%
7 | O=C(CSc1nc(=O)n2ccccc2n1)NCCc1ccccc1 | -1.36%
8 | Cl.O=C(NCC(c1cccs1)N1CCOCC1)c1ccc(Cl)s1 (stereo not shown) | -21.6%
9 | CCCc1cc(NCCCO)n2c(nc3ccccc32)c1C#N | -16.6%
10 | COc1cc(C=O)ccc1OCC(=O)N1CCOCC1 | 2.65%
11 | CC1CCCN(C(=O)c2nn(C)c3c2CSc2ccccc2-3)C1 (stereo not shown) | -11.7%
12 | COc1cc(/C=C/C(=O)OCC(=O)NCc2ccco2)ccc1OC(F)F | 6.87%
13 | C/C=C/c1ccc(OCCCCN2CCC(C)CC2)c(OC)c1 | -68.1%
14 | Cc1ccc(-n2nc(C)c3c(C)c(CCC(=O)Nc4ccc(CN5CCCC5)cc4)c(C)nc32)cc1 | -60.2%
15 | O=C(NCc1ccc(F)cc1)c1ccncc1 | 13.7%
16 | COc1ccccc1NC(=O)c1cc(C(=O)O)ccc1C(=O)O | 20.4%
17 | CCOC(=O)C1(Cc2ccccc2)CCN(Cc2cccc3c2OCO3)CC1 | -36.7%
18 | COc1ccc(CCNC(=O)COC(=O)c2cnc(C)cn2)cc1 | 11.3%
19 | CC(=O)c1cccc(CN2CCC(CO)(Cc3ccccc3)CC2)c1 | -22.9%
20 | CCc1ccccc1NC(=S)N(CCCN1CCOCC1)Cc1cccs1 | -53.5%
21 | CCOc1cc2[nH]c(=S)n(CCCOC)c(=O)c2cc1OCC | -12.1%
22 | COc1cccc(OCC(O)CN2CC(C)CC(C)C2)c1.Cl (stereo not shown) | -13.5%

Row | Structure (SMILES) | hERG current change (%, negative = inhibition) at 10uM
23 | CC(C)(C)c1ccc(C(=O)Nc2cccc3ncccc23)cc1 | -2.82%
24 | O=C(NC1CCCCC1)c1cc([N+](=O)[O-])ccc1N1CCCC1 | -0.526%
25 | CCOC(=O)N1CCN(c2ccnc3cc(Cl)ccc23)CC1 | -66%
26 | COC1=CC(=O)C[C@@H](C)[C@]12Oc1c(Cl)c(OC)cc(OC)c1C2=O | -9.99%
27 | COc1ccc(CNS(=O)(=O)CCNC(=O)c2ccccc2)cc1 | -4.36%
28 | C[C@H]1CCC(=O)N(CCSc2ccc(Br)cc2)CC1 | -23.8%
29 | O=C(NCCCN1CCc2ccccc2C1)C1CCN(S(=O)(=O)N2CCC3(CC2)OCCO3)CC1 | -12.4%
30 | Cc1ccc(C(=O)N2CCc3ccccc32)cc1NC(=O)c1ccco1 | -68.1%
31 | Cc1ccc(C(=O)c2ccccc2C(=O)OCC(=O)NC(C)(C)C)cc1 | -0.829%
32 | C=CCn1c(O)c(C=Nc2ccc(N(CC)CC)cc2)c(=O)[nH]c1=O | -7.13%
33 | CC(c1nnc(Sc2nnnn2-c2ccccc2)n1-c1ccc(F)cc1)N(C)C (stereo not shown) | 3.57%
34 | O=C(c1ccco1)N1CCN(c2nnc(-c3ccccc3)c3ccccc23)CC1 | -75.8%
35 | CC(C(=O)Nc1ccccc1Br)c1ccc([N+](=O)[O-])cc1 (stereo not shown) | -35.5%
36 | O=C(NCC(c1cccs1)N1CCOCC1)C1CCN(S(=O)(=O)c2c(Cl)cccc2Cl)CC1 (stereo not shown) | -27.3%
37 | Cc1noc(C)c1COc1cccc(C(=O)OC(C)C(=O)Nc2c(C)n(C)n(-c3ccccc3)c2=O)c1 (stereo not shown) | 4.8%
38 | Cc1ccc(-n2c(C)nc3ccsc3c2=O)cc1 | 1.42%
39 | O=C(NCCC1CCCCN1S(=O)(=O)c1cccs1)C(=O)Nc1ccccc1 (stereo not shown) | -10.1%
40 | COc1ccc(OC(C)C(=O)N2CCC(C)CC2)cc1 (stereo not shown) | -5.47%
41 | OCCNc1c2ccccc2nc2c(F)c(F)c(F)c(F)c12 | 14.6%
42 | COc1cccc(NC(=O)NCCCN2CCN(c3ccc(F)cc3)CC2)c1 | -73.2%
43 | COc1ccc(C(=O)N/C(=C\c2cccs2)C(=O)N2CCN(C)CC2)cc1OC | -56.4%
44 | CCOC(=O)c1c(P(=O)(N2CCOCC2)N2CCOCC2)noc1N | -0.372%

Row | Structure (SMILES) | hERG current change (%, negative = inhibition) at 10uM
45 | CCOC(=O)N1CCC(=NNc2ccnc3cc(Cl)ccc23)CC1 | -32.5%
46 | CCN1CCN(c2ccc([N+](=O)[O-])cc2C(=O)OC)CC1 | -63.7%
47 | CCCn1cc(CN2CCC(Cc3ccccc3)(C(=O)OCC)CC2)c(C)n1 | -60.4%
48 | COc1ccc(NC(=O)CN(C)Cc2cccs2)cc1Cl | -15.7%
49 | CN1CCN(c2nc(N)cc(=O)[nH]2)CC1 | 15.2%
50 | COc1cc2cc(C)c(SCC(=O)N3CCN(C(=O)c4ccco4)CC3)nc2cc1OC | -66%
51 | CC(C)CN1CCC(=O)N([C@H](COc2ccccc2)Cc2ccccc2)CC1 | -71.7%
52 | COc1ccc(OCC(=O)Nc2cc(NC(=O)c3ccco3)ccc2OC)cc1 | 5.23%
53 | O=C(CN1CCOCC1)N/N=C/c1ccc(-c2ccc(C(=O)O)cc2)o1 | -12%
54 | O=C(CCC(=O)N1CCOc2ccc(Cl)cc21)NCc1ccccc1 | -21.7%
55 | CCOC(=O)N1CCN(C(=O)c2c[nH]c3ccc(S(=O)(=O)N(C)c4ccccc4C)cc3c2=O)CC1 | -1.1%
56 | O=c1cc(C(F)(F)F)c2sc(N3CCCCC3)nc2[nH]1 | 20.1%
57 | CN(c1ccc(OCC(=O)N2CCN(C/C=C/c3ccccc3)CC2)cc1)S(=O)(=O)c1cccs1.Cl | -30.6%
58 | O=C(O)c1cc2n(n1)CCN(Cc1ccccc1Cl)C2=O | 8.71%
59 | O=C(NCc1ccco1)C1CC(=O)N(c2ccc(O)cc2)C1 (stereo not shown) | -10.2%
60 | COc1cc(-c2nc(CN3CCN(c4ncccn4)CC3)c(C)o2)ccc1F | -9.65%
61 | Cc1cc(OCC(=O)NCc2ccncc2)c2c(C)cc(=O)oc2c1 | -30.1%
62 | CCc1ccccc1NC(=S)N(Cc1cccnc1)Cc1ccco1 | -18.8%
63 | O=C(O)c1cc(-n2[nH]c(=O)c3ccccc3c2=O)ccc1Cl | 21.3%
64 | O=C(Nc1ccccc1)Nc1ccccc1-n1ccnc1 | -18.2%
65 | COc1ccc(C(=O)N/C(=C\c2cccc3ccccc23)C(=O)N2CCN(C)CC2)cc1 | -65.6%
66 | CCC(C)Cn1c(C(C)O)nc2ccccc21 (stereo not shown) | 0.00748%

Row | Structure (SMILES) | hERG current change (%, negative = inhibition) at 10uM
67 | C/C(=N\NC(=O)c1nc2ccccn2c1C)c1ccco1 | -1.34%
68 | CCOC(=O)C1CCCN(Cc2ccc(OCc3ccccc3)c(OC)c2)C1.O=C(O)C(=O)O (stereo not shown) | -62.2%
69 | CC1CCN(C(=S)Nc2ccc3nc4n(c(=O)c3c2)CCCCC4)CC1 | -55.2%
70 | Cc1nc2cc(NC(=O)N3CCC(c4ccccc4)C3)ccc2n1C (stereo not shown) | -52.4%
71 | COC(=O)C1=C(c2ccccc2)C[C@@H]2CC[C@H]1N2C(=O)N1CCCCC1 | -4.4%
72 | COC(=O)c1sc(N)c(C(=O)OC)c1COC(=O)c1c(C)noc1C | -3.57%
73 | Cc1cccc(COCC(Cc2ccccc2)N2CCN(C(=O)c3cccc(Cl)c3)CCC2=O)c1 (stereo not shown) | -15.1%
74 | CCCC(=O)N1CCN(c2nc3ccc(CC)cc3s2)CC1 | -23.4%
75 | Cc1ccc2oc(=O)c3cc(C(=O)NCCCN4CCCCCC4)sc3c2c1 | -40.2%
76 | COc1ccccc1NS(=O)(=O)c1ccc(C)c(NC(=O)C2CCCO2)c1 (stereo not shown) | 4.4%
77 | CC1CC(OCC(O)CN2CCN(Cc3ccccc3)CC2)CC(C)(C)C1.Cl (stereo not shown) | -43.5%
78 | O=C(NC1CCSc2ccccc21)c1cc([N+](=O)[O-])ccc1N1CCOCC1 (stereo not shown) | -57.8%
79 | CCOC(=O)N1CCN(C(=O)c2ccc(C)c(S(=O)(=O)N3CCCCC3)c2)CC1 | -46%
80 | COC(=O)CCCCCCCCCC[N+]1(C)CCCCC1.[I-] | -0.248%
81 | CN(C)CCn1c2c(c(SCC(=O)Nc3nccs3)nc1=O)CCCC2 | -30%
82 | Cc1cccc(N2CCC(N3CCN(C4CCCCC4)C(CCO)C3)CC2)c1C (stereo not shown) | -42.7%
83 | CSc1ccc(/C=C(\NC(=O)c2ccc(C)cc2)C(=O)Nc2cccc(C)c2)cc1 | 15.6%
84 | COc1cccc2c1OCC(CN1CCN(C3CCCCC3)C(CCO)C1)=C2 (stereo not shown) | -17%
85 | Cc1ccc2c(CC(=O)OC3CCOC3=O)coc2c1 (stereo not shown) | 3.85%
86 | Fc1ccc(CNC(=S)Nc2ccc(OC(F)F)cc2)cc1 | -20.6%
87 | CN(CCc1ccccn1)C(=O)Nc1ccc(F)cc1 | 12.7%
88 | C/C=C(/C)C(=O)O[C@@H]1[C@H](OC(=O)C=C(C)C)c2c(ccc3ccc(=O)oc23)OC1(C)C | -0.258%
